PubChem BioAssay AID1851 (National Center for Advancing Translational Sciences (NCATS), 2009)
Screen size: about 16,000 compounds; about 2,600 (16%) were called active. Another 20% or so got no clear call; they are omitted. Only a sample is shown. Values without a mark were called inactive. The call rests on the fitted dose curve; in most records, active means well fitted curve in the direction sought with a large enough effect; inconclusive means small, poorly fitted or top-dose-only effect, or effect the other way; inactive means no such curve, though single readings can be large or run the other way. Square brackets hold non-standard residues; d marks the D form. Peptide text beside a SMILES is read from it.

What follows are molecules tested against Cytochrome P450 2D6 (Homo sapiens) (UniProt P10635) (assay: Cytochrome panel assay with activity outcomes). Conditions: recombinant CYP, pro-luciferin dealkylation, luminescence, p450-cyp2d6; series mostly up to 57.1 µM.
Chain of Cytochrome P450 2D6 (Homo sapiens) (P10635 whole entry, looked up): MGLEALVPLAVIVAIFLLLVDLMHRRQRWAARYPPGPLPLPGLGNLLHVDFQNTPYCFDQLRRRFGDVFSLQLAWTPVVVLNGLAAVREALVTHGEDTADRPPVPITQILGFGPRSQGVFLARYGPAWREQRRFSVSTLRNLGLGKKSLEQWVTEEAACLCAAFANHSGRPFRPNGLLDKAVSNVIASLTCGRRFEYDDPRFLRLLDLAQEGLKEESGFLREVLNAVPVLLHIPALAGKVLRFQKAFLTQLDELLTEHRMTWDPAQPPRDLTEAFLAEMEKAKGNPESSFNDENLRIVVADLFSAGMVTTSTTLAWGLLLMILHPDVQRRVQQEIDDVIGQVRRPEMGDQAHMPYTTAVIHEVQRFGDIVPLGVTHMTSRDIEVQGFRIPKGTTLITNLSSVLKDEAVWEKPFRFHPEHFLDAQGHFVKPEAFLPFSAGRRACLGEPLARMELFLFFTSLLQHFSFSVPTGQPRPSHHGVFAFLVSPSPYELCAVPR
On the % scale 0 is the no-effect control and ±100 the full control effect.

Structure (SMILES) | AC50 | activity, negative = inhibition
Cc1ccc(C)c(NC(=O)C2CC(O)CN2C(=O)OC(C)(C)C)c1 (stereo unspecified) | inactive | 
NC1(C(=O)O)CC(C(=O)O)C1 (stereo unspecified) | inactive | 
COc1ccc2nc(/N=C\N(C)C)sc2c1 | inactive | 
CCCOc1ccc(C(=O)NC(=S)Nc2nc3ccc(C)cc3s2)cc1 | inactive | 
CS(=O)(=O)N1CCC[C@@]2(CCN(c3ccccc3)C2)C1 | inactive | 
NC(=O)NC(=O)CSc1nnc(-c2ccco2)n1Cc1ccccc1 | inactive | 
CCOc1cc(C)ccc1OCc1nnc(SCC(=O)c2cccc([N+](=O)[O-])c2)n1CC | inactive | 
O=C(NCc1ccccc1Cl)c1cnccn1 | inactive | 
COc1cc(CNCc2cccs2)ccc1OCC(N)=O | 2 µM (active) | 
CCC(=S)/C=C1\Sc2ccccc2N1CCCS(=O)(=O)O | inactive | 
c1ccc2c(N3CCNCC3)nc(-c3ccc4c(c3)OCO4)nc2c1 | 3.16 µM (active) | 
CC1=C(C#N)C(NC(=O)C2CCCCC2)(C(F)(F)F)C(=O)N1 (stereo unspecified) | inactive | 
CO[C@]1(NC(=O)CSCC#N)C(=O)N2C(C(=O)O)=C(CSc3nnnn3C)CS[C@H]21 | inactive | 
O=C(N/N=C/C=C/c1ccccc1)c1cc2c(ccc3ccccc32)o1 | inactive | 
COC(=O)c1ccc(Oc2nc(N(C)C)nc(N3CCOCC3)n2)cc1 | inactive | 
COc1ccc(-c2csc(NC(=O)Cn3nc(C)cc3C)n2)cc1 | inactive | 
Fc1ccc(CN(C2=NCCN2)c2c(Cl)cccc2Cl)cc1 | 1.26 µM (active) | 
O=C(c1cc(C(F)(F)F)cc(C(F)(F)F)c1)N1CCC[C@@]2(CCN(c3ccccc3)C2)C1 | inactive | 
c1ccc(Cc2nnc(Sc3ccccc3)c3ccccc23)cc1 | inactive | 
Cc1ccccc1C(C(=O)NC1CCCC1)N(C(=O)Cc1cccs1)c1ccc2c(c1)OCCO2 (stereo unspecified) | inactive | 
O=c1c(-c2cccs2)nc2cnc(Oc3ccccc3)nc2n1Cc1cccs1 | inactive | 
CC1(C)OC(=O)N(Cc2ccco2)C1(C)O (stereo unspecified) | inactive | 

Structure (SMILES) | AC50 | activity, negative = inhibition
Clc1ccccc1-c1nc(N/N=C/c2cccnc2)c2ccccc2n1 | inactive | 
CCOC(=O)c1sc(NC(=O)CSc2n[nH]c(-c3ccc(Cl)cc3Cl)n2)c(C#N)c1C | 28.2 µM (active) | 
CCCCCN1CC(O)=C(c2nc(-c3ccc(Cl)cc3)cs2)C1=N | inactive | 
N#Cc1cc(N)ccc1Sc1ccc(Cl)cc1 | 22.4 µM (active) | 
c1ccc(-c2nnc(SCc3nc4ccccc4[nH]3)n2Cc2ccco2)cc1 | 6.31 µM (active) | 
CN(C)C(=O)CCc1nc(-c2ccc(C(C)(C)C)cc2)no1 | inactive | 
N[C@](CC1c2ccccc2Oc2ccccc21)(C(=O)O)[C@@H]1C[C@@H]1C(=O)O | inactive | 
O=C(/C=C/c1ccccc1)N1CCN(Cc2nc3ccccc3c(=O)[nH]2)CC1 | inactive | 
COc1ccc(OC)c(NC(=O)c2cc3n(n2)C(C(F)(F)F)CC(c2ccc4c(c2)OCO4)N3)c1 (stereo unspecified) | inactive | 
c1csc(CNc2ncnc3ccc(-c4ccoc4)cc23)c1 | 15.8 µM (active) | 
CCNc1ncc2nc(-c3ccccc3)c(=O)n(CCOC)c2n1 | 3.16 µM (active) | 
O=c1ccc(NS(=O)(=O)c2ccc(Cl)cc2)cn1Cc1ccc(Cl)c(Cl)c1 | 7.94 µM (active) | 
CCn1c(SCC(=O)c2ccc3ccccc3c2)nnc1-c1cccs1 | 14.1 µM (active) | 
CCC(=O)N1CCn2c1nc1ccccc12 | inactive | 
CCOc1ccc(-n2c(SCC(=O)Nc3ccccc3C)n[nH]c2=O)cc1 | inactive | 
Clc1ccccc1-c1nc(NC2CCNCC2)c2ccccc2n1 | inactive | 
CO[C@H]1COC(=O)C/C=C\[C@@H](C)COC(=O)[C@@H](OCc2ccccc2)/C=C\[C@@H]1C |  | 1.83% [at 11.4 µM]
CC(=O)C[C@H](O)[C@@H](NC(=O)OC(C)(C)C)C(C)C |  | -3.21% [at 11.4 µM]
NCC(=O)N[C@H](CO)C(=O)O (H-Gly-[dS]-OH) |  | 6.25% [at 11.4 µM]
Cc1cc(C(=O)CSc2nnc(-c3ccccc3)o2)c(C)n1CC1COc2ccccc2O1 (stereo unspecified) | inactive | 
C=CCN1CCc2c(cc(O)c(O)c2Br)[C@H](c2ccccc2)C1 | 12.6 µM (active) | 
CS(=O)(=O)N1CCC2(CCCN(c3ccncc3)C2)CC1 | inactive | 

Structure (SMILES) | AC50 | activity, negative = inhibition
CC(CCc1ccccc1)NS(=O)(=O)c1ccccc1 (stereo unspecified) | inactive | 
O=C(Nc1ccccc1N1CCN(C(=O)c2ccc(Cl)cc2)CC1)c1cc(Br)ccc1Cl | inactive | 
CC(=O)N1CC(=O)N(OCc2ccccc2)C1c1ccc(Cl)cc1Cl (stereo unspecified) | inactive | 
c1ccc(Cn2c(CN3CCCC3)nc3ccccc32)cc1 | 8.91 µM (active) | 
CC(=O)N(CC(O)CN(C(C)=O)c1c(I)c(C(=O)NC[C@@H](O)CO)c(I)c(C(=O)NC[C@@H](O)CO)c1I)c1c(I)c(C(=O)NC[C@@H](O)CO)c(I)c(C(=O)NC[C@@H](O)CO)c1I | inactive | 
CC(C)NC(=O)N1CCCC2(CCN(C(=O)c3ccncc3)CC2)C1 | inactive | 
NNC(=O)c1nn(-c2ccc(Cl)cc2)ccc1=O | inactive | 
CCCn1nc(Oc2nc(NCC)nc(NCC)n2)ccc1=O | inactive | 
Cc1ccc(N=Nc2c(O)ccc3cc(S(=O)(=O)O)ccc23)cc1 |  | 4.81% [at 11.4 µM]
CCCCCCCCC(=O)NCc1cc(OC)c(O)cc1I | 7.94 µM (active) | 
CCOC(=O)CSc1nc2ccccc2c(=O)n1CC1CCC(C(=O)NCc2ccco2)CC1 (stereo unspecified) | inactive | 
CN(C)CCCN1c2ccccc2Sc2cnccc21 | 1.58 µM (active) | 
C[C@@H](N)C(=O)O | inactive | 
CCC(Sc1nc(C)cc(=O)[nH]1)C(=O)Nc1nc2c(s1)CCCC2 (stereo unspecified) | inactive | 
COc1ccccc1COC(=O)Nc1c(C)nn(C)c1Cl | inactive | 
CCCCOc1ccc(OC(=O)c2cccnc2)cc1 | inactive | 
COc1c(C)c2c(c(O)c1C/C=C(\C)CCC(=O)O)C(=O)OC2 | inactive | 
CCOC(=O)c1cc2c(=O)n3ccccc3nc2n(CCCOC)c1=NC(C)=O | inactive | 
CC(C)OC(=O)CSc1nc(-c2ccc(F)cc2)nc2ccc(F)cc12 | inactive | 
CCOC(=O)c1c(C)nc2c(c1-c1ccccc1)C(=O)CCC2 | inactive | 
Cn1cccc1C(=O)N1CCC2(CCCN(c3cccc(-c4ccccc4)c3)C2)CC1 | inactive | 
CCOC(=O)C(C(=O)NCc1ccc(C)cc1)c1ncc(C(F)(F)F)cc1Cl (stereo unspecified) | inactive | 
